# Source: paper PMC7862700, “An all-to-all approach to the identification of sequence-specific readers for epigenetic DNA modifications on cytosine”
# Tests used:
# Assay in all cases: DAPPL (digital affinity profiling via proximity ligation, sequencing); 10 mM Tris-HCl pH 7.5, 50 mM NaCl, 1 mM DTT, 4% glycerol, room temperature, 30 min; GST-TFs on glutathione beads, 16-mer random dsDNA library, 0.1% formaldehyde crosslink after washing; high values mean tight binding
# [1] = target: T1, FLI1 (Homo sapiens, UniProt Q01543 1-452); conditions: protein: recombinant; tags: N-terminal GST; dsDNA, one strand shown
# T1 sequence: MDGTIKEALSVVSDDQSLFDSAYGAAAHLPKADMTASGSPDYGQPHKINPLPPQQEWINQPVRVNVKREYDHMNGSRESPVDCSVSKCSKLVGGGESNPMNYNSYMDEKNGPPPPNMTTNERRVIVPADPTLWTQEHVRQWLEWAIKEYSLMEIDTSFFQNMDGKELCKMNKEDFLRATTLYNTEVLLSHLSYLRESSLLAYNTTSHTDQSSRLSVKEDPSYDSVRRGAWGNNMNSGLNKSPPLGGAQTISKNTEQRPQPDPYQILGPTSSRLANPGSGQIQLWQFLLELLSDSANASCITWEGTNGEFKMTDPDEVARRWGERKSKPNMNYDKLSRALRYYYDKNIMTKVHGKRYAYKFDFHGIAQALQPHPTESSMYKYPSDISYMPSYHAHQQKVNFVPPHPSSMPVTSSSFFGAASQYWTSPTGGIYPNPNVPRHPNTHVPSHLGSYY
# Outline: (§1)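 A tag-only sample was pooled with DNA-barcoded human transcription factors that had been expressed in yeast as GST fusions and captured on glutathione beads. The pools were incubated for 30 min at room temperature with 200 nmole of a random double-stranded 16-mer DNA library in Tris/NaCl/DTT/glycerol buffer, then washed, crosslinked with 0.1% formaldehyde, proximity-ligated (BsaI/T4 ligase, 1 h, 37 °C), PCR-amplified and sequenced on an Illumina NextSeq500. Binding signal is each hexamer's read frequency for a factor divided by its frequency for the tag-only sample.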
# [2] = target: T2, ELK1 (Homo sapiens, UniProt P19419 1-428); conditions: protein: recombinant; tags: N-terminal GST; dsDNA, one strand shown
# T2 sequence: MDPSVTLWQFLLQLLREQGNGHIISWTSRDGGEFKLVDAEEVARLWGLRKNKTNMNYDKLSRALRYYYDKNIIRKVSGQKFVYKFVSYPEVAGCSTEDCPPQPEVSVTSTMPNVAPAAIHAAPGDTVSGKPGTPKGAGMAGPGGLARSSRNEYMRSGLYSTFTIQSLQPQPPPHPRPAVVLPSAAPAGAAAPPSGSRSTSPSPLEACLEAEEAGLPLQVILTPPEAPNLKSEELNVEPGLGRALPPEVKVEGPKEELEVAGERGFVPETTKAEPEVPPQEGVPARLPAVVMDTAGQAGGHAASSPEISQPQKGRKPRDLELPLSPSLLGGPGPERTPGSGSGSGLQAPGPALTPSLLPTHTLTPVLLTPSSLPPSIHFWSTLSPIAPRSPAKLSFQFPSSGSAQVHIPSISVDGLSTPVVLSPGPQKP
# Outline: as §1
# [3] = target: T3, GABPA (Homo sapiens, UniProt Q06546 1-454); conditions: protein: recombinant; tags: N-terminal GST; dsDNA, one strand shown
# T3 sequence: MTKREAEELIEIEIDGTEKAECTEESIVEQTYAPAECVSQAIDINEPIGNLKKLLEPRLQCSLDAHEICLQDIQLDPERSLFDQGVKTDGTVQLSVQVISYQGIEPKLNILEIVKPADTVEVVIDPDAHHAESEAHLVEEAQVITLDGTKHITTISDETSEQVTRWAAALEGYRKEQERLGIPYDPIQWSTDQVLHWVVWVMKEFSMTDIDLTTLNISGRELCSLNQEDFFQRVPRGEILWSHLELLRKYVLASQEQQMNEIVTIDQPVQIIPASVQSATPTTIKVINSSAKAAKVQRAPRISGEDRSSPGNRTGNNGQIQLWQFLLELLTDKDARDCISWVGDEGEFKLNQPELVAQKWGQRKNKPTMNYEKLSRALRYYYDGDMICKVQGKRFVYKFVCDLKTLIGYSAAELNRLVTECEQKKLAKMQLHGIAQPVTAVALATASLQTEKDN
# Outline: as §1
# [4] = target: T4, ERG (Homo sapiens, UniProt P11308 1-479); conditions: protein: recombinant; tags: N-terminal GST; dsDNA, one strand shown
# T4 sequence: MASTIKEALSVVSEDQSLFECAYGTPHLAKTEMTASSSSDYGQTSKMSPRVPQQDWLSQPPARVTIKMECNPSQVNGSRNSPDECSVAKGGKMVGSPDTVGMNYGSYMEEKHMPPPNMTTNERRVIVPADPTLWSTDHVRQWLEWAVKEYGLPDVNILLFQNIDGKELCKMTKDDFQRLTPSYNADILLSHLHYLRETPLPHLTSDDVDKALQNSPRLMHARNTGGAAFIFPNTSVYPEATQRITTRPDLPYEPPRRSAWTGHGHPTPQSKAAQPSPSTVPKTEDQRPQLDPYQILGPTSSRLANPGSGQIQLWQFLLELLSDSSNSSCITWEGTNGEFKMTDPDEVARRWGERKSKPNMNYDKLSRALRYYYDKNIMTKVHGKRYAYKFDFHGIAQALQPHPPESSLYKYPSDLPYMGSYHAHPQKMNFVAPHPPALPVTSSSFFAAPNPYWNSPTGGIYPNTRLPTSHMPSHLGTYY
# Outline: as §1
# [5] = target: ELF1 (Homo sapiens, UniProt P32519 1-619); conditions: protein: recombinant; tags: N-terminal GST; dsDNA, one strand shown
# ELF1, sequence (P32519 whole entry): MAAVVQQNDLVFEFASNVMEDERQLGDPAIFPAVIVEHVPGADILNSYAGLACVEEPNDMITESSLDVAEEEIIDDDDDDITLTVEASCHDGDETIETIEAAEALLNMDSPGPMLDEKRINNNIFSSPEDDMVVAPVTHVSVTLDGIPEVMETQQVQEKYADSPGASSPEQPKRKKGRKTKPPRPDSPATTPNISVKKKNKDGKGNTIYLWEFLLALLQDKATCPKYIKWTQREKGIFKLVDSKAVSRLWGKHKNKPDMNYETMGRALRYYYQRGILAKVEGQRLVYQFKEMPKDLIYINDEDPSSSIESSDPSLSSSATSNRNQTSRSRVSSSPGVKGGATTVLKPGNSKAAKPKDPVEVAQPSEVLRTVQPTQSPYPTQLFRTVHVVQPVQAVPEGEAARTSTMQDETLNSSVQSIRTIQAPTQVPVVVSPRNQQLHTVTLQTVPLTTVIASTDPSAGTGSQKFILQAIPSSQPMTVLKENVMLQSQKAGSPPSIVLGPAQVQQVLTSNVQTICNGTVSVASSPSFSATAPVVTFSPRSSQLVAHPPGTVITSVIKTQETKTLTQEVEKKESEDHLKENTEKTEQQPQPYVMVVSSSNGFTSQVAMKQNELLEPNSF
# Outline: as §1
# [6] = target: T5, EHF (Homo sapiens, UniProt Q9NZC4 1-300); conditions: protein: recombinant; tags: N-terminal GST; dsDNA, one strand shown
# T5 sequence: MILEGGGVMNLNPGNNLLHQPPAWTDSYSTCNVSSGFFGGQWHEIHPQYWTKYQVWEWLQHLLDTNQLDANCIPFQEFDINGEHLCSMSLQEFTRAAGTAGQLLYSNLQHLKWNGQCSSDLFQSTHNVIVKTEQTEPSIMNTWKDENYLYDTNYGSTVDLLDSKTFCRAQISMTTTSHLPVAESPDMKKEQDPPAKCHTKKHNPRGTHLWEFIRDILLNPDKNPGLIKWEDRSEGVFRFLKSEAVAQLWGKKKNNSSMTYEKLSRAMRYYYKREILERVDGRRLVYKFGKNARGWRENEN
# Outline: as §1
# [7] = target: SPI1 (Homo sapiens, UniProt P17947 1-270); conditions: protein: recombinant; tags: N-terminal GST; dsDNA, one strand shown
# Outline: as §1
# [8] = target: SPIB (Homo sapiens, UniProt Q01892 1-262); conditions: protein: recombinant; tags: N-terminal GST; dsDNA, one strand shown
# SPIB, sequence (Q01892 whole entry): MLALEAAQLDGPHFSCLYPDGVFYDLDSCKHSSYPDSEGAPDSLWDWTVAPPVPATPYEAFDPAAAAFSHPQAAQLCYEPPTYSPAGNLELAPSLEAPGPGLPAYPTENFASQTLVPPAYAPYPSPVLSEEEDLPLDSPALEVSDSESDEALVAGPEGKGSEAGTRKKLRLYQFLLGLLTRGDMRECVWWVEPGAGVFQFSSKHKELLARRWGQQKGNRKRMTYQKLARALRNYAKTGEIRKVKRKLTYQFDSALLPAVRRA
# Outline: as §1
# [9] = target: T6, ELK3 (Homo sapiens, UniProt P41970 1-407); conditions: protein: recombinant; tags: N-terminal GST; dsDNA, one strand shown
# T6 sequence: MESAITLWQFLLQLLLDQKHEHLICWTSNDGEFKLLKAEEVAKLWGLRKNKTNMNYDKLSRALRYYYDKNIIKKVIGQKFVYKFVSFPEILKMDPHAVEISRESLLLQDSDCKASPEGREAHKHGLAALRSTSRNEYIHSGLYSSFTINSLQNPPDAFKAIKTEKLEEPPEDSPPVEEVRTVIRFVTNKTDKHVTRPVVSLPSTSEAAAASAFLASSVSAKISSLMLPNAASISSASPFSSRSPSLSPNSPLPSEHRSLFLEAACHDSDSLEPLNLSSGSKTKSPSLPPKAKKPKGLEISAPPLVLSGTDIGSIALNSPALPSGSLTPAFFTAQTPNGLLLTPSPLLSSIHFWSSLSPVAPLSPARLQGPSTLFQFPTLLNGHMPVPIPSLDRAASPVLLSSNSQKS
# Outline: as §1
# [10] = target: T7, FEV (Homo sapiens, UniProt Q99581 1-238); conditions: protein: recombinant; tags: N-terminal GST; dsDNA, one strand shown
# T7 sequence: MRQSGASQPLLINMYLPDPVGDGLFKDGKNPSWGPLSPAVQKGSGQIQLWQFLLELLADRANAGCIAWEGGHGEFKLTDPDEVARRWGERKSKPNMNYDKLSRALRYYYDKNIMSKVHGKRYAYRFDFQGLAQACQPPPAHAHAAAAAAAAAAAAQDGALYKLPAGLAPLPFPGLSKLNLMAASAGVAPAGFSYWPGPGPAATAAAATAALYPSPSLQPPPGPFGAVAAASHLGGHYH
# Outline: as §1
# [11] = target: ETV5 (Homo sapiens, UniProt P41161 1-510); conditions: protein: recombinant; tags: N-terminal GST; dsDNA, one strand shown
# ETV5, sequence (P41161 whole entry): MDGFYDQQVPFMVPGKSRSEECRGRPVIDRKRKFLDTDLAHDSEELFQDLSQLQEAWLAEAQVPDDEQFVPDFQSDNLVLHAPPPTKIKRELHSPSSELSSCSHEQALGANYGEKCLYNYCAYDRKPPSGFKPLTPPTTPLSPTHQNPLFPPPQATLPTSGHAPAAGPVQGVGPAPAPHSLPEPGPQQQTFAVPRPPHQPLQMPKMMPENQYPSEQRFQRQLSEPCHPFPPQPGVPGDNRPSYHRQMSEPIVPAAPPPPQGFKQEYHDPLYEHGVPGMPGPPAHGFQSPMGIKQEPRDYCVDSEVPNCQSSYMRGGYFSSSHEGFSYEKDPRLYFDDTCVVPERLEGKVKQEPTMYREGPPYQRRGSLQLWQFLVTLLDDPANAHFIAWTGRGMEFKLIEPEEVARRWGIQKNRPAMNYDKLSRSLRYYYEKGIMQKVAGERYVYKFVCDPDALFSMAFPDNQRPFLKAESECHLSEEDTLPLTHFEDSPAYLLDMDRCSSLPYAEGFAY
# Outline: as §1
# [12] = target: HSF1 (Homo sapiens, UniProt Q00613 1-529); conditions: protein: recombinant; tags: N-terminal GST; chain copies: 3; dsDNA, one strand shown
# HSF1, sequence (Q00613 whole entry): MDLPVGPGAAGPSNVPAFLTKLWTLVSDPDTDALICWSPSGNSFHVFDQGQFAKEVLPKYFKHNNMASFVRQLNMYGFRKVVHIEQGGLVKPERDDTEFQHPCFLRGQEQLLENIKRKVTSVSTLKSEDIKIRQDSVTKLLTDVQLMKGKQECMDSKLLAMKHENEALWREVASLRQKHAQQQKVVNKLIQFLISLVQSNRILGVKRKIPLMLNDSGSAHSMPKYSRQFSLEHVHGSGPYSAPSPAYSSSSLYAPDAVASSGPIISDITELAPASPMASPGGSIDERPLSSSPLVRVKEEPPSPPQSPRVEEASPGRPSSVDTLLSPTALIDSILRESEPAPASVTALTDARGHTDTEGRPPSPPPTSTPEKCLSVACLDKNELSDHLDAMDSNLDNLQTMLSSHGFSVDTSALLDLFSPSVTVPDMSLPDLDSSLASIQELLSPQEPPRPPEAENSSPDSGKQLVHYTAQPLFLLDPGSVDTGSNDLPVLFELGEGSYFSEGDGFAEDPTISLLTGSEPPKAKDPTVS
# Outline: as §1
# [13] = target: T8, SPIC (Homo sapiens, UniProt Q8N5J4 1-248); conditions: protein: recombinant; tags: N-terminal GST; dsDNA, one strand shown
# T8 sequence: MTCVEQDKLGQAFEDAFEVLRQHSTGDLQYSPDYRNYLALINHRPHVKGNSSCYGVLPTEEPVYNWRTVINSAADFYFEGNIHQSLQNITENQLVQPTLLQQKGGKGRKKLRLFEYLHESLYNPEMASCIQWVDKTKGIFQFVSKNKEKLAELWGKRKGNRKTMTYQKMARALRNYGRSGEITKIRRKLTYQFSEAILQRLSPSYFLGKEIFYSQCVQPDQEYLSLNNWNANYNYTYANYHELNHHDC
# Outline: as §1
# [14] = target: ELF4 (Homo sapiens, UniProt Q99607 1-663); conditions: protein: recombinant; tags: N-terminal GST; dsDNA, one strand shown
# ELF4, sequence (Q99607 whole entry): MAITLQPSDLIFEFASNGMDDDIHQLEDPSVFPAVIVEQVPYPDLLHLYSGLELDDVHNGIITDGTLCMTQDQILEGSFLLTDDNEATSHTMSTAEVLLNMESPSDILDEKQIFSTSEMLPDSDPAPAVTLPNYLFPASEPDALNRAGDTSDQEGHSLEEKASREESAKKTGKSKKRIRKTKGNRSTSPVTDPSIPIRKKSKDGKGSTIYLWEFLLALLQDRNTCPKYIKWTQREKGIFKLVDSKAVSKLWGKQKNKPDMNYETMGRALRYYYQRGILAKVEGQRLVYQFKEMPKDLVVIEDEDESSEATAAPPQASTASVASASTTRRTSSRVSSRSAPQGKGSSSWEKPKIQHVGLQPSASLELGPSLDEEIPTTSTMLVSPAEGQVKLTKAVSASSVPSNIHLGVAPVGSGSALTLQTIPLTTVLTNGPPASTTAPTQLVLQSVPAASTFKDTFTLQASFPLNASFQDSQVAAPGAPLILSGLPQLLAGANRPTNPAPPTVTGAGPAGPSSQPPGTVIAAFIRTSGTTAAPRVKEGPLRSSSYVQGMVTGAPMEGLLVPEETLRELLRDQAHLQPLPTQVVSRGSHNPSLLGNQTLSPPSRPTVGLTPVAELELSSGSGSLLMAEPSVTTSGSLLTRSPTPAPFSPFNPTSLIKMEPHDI
# Outline: as §1
# [15] = target: T9, ELK4 (Homo sapiens, UniProt P28324-2 1-405); conditions: protein: recombinant; tags: N-terminal GST; dsDNA, one strand shown
# T9 sequence: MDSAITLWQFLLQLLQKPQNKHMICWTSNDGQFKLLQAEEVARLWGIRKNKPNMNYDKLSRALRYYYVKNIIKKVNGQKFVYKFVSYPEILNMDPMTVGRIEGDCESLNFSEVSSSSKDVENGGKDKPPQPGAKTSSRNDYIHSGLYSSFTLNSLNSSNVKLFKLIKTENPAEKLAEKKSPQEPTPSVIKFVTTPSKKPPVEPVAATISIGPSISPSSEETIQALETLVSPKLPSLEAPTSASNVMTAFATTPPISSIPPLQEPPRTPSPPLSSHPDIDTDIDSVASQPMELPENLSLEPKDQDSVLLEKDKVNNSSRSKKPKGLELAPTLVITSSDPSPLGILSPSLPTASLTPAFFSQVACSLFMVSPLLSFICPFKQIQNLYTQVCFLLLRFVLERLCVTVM
# Outline: as §1
# [16] = target: T10, ETV2 (Homo sapiens, UniProt O00321 1-342); conditions: protein: recombinant; tags: N-terminal GST; dsDNA, one strand shown
# T10 sequence: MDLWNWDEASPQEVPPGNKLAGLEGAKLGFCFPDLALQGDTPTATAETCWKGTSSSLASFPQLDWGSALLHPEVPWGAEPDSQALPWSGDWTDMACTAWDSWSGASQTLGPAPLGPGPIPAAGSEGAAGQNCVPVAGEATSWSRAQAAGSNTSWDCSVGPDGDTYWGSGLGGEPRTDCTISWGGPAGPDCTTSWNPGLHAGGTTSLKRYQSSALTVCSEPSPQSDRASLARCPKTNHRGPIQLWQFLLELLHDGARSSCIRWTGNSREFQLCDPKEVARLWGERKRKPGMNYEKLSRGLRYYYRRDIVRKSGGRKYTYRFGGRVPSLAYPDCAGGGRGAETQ
# Outline: as §1
# [17] = target: T11, ELF3 (Homo sapiens, UniProt P78545 1-371); conditions: protein: recombinant; tags: N-terminal GST; dsDNA, one strand shown
# T11 sequence: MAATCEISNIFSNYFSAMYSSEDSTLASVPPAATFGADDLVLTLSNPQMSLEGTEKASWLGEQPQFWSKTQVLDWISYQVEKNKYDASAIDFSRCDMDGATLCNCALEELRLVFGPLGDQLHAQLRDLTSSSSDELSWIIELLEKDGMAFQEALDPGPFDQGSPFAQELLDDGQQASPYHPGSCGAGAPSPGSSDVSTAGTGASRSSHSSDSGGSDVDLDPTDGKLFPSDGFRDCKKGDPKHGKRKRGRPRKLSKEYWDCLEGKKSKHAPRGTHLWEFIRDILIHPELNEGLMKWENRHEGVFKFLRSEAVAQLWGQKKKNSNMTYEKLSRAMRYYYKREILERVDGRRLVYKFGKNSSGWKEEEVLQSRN
# Outline: as §1
# [18] = target: CRX (Homo sapiens, UniProt O43186 1-299); conditions: protein: recombinant; tags: N-terminal GST; dsDNA, one strand shown
# CRX, sequence (O43186 whole entry): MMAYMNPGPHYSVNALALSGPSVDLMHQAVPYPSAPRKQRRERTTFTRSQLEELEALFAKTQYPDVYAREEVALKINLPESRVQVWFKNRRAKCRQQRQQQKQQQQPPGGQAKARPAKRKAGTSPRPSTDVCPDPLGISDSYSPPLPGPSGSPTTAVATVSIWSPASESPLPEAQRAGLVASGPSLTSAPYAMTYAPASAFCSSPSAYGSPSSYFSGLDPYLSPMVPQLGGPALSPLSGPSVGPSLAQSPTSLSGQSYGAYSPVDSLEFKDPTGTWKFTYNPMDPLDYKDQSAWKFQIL
# Outline: as §1
# [19] = target: ETV1 (Homo sapiens, UniProt P50549 1-477); conditions: protein: recombinant; tags: N-terminal GST; dsDNA, one strand shown
# ETV1, sequence (P50549 whole entry): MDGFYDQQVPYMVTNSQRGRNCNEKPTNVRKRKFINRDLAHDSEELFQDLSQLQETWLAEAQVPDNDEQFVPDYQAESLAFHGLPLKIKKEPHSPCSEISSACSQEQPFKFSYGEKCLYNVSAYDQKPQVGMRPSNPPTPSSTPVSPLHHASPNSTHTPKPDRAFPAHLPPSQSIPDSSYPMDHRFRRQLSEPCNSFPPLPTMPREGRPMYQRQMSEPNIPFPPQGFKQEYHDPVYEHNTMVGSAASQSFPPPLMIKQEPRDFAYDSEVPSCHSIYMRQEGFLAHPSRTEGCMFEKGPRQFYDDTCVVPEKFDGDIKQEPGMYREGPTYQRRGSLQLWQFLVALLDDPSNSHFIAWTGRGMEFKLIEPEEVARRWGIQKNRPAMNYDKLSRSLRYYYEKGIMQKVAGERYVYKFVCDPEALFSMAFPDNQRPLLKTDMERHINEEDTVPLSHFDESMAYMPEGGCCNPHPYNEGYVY
# Outline: as §1
sequence,measurement,setting,value
TCCTGT,binding signal,[1],"1.8 fold enrichment (6-mer frequency, TF over GST control)"
same,binding signal,[2],"1.72 fold enrichment (6-mer frequency, TF over GST control)"
same,binding signal,[3],"1.69 fold enrichment (6-mer frequency, TF over GST control)"
same,binding signal,[4],"1.94 fold enrichment (6-mer frequency, TF over GST control)"
same,binding signal,[5],"1.71 fold enrichment (6-mer frequency, TF over GST control)"
same,binding signal,[6],"1.67 fold enrichment (6-mer frequency, TF over GST control)"
same,binding signal,[7],"1.99 fold enrichment (6-mer frequency, TF over GST control)"
same,binding signal,[8],"1.88 fold enrichment (6-mer frequency, TF over GST control)"
same,binding signal,[9],"1.88 fold enrichment (6-mer frequency, TF over GST control)"
same,binding signal,[10],"1.85 fold enrichment (6-mer frequency, TF over GST control)"
same,binding signal,[11],"2.04 fold enrichment (6-mer frequency, TF over GST control)"
same,binding signal,[12],"1.14 fold enrichment (6-mer frequency, TF over GST control)"
same,binding signal,[13],"1.87 fold enrichment (6-mer frequency, TF over GST control)"
same,binding signal,[14],"1.65 fold enrichment (6-mer frequency, TF over GST control)"
same,binding signal,[15],"1.56 fold enrichment (6-mer frequency, TF over GST control)"
same,binding signal,[16],"1.71 fold enrichment (6-mer frequency, TF over GST control)"
same,binding signal,[17],"1.78 fold enrichment (6-mer frequency, TF over GST control)"
same,binding signal,[18],"1.16 fold enrichment (6-mer frequency, TF over GST control)"
same,binding signal,[19],"1.89 fold enrichment (6-mer frequency, TF over GST control)"
